According to PubChem BioAssay AID488890 (Southern Research Specialized Biocontainment Screening …, 2010):
Among all 320,000 compounds or so, about 1,300 (0.41%) were called active. Roughly 3% stayed inconclusive and do not appear here. No rule for the calls is given here. These entries were drawn from the full list. Potency and affinity values are given separately.

Assay: growth inhibition of non-replicating M. tuberculosis (AID 488890);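 also: plate controls were DMSO cells for no effect and high antibiotic wells for full effect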
Settings: Mycobacterium tuberculosis non-replicating, at 25 µM, stronger effect = higher value

Structure (SMILES)	inhibition
Cc1cc(C(=O)Nc2cc(C)on2)on1	6.65%
C=C[C@]1(C)C=C2CC[C@H]3[C@@](C)(CCC[C@@]3(C)C(=O)O)[C@@H]2CC1	43.7%
C=C/C(C)=C/CC1C(=C)CCC2C(C)(C(=O)O)CCCC12C (centres undefined)	0.01%
O=C(O)C1CCN(S(=O)(=O)c2ccc(N3CCOCC3)c([N+](=O)[O-])c2)CC1	-8.22%
Cc1ccc(N(C(=O)CNC(=O)c2ccco2)C(C(=O)NCC2CCCO2)c2ccccc2)cc1C (centres undefined)	16%
CCNC(=O)C(C)Sc1ccc(Cl)cc1 (centres undefined)	25.6%
COc1ccc(-c2nnn(CC(=O)N(C3CCCCC3)C(C)C(=O)NC3CCCC3)n2)cc1OC (centres undefined)	34.8%
COc1ccc(-c2nnn(CC(=O)NC(=O)NC3CCCCC3)n2)cc1OC	2.95%
CC(C)CCn1c(=O)c(C(=O)Nc2ccccc2S(N)(=O)=O)c(O)c2ccccc21	17.2%
CCOC(=O)Cc1csc(NC(=O)c2c(O)c3c(n(CC(C)C)c2=O)CCCC3)n1	44.2%
CCCCCn1c(=O)c(C(=O)Nc2cccc(C)n2)c(O)c2ccccc21	-21.5%
CCCCCn1c(=O)c(C(=O)Nc2ccccc2C)c(O)c2ccccc21	-22.9%
Cc1ccc(S(=O)(=O)N(C)C)cc1NC(=O)c1c(-c2c(F)cccc2Cl)noc1C	-9.18%
O=C(Nc1nccs1)c1ccc(Cl)cc1[N+](=O)[O-]	0.86%
O=C(Nc1nccs1)c1cc(Cl)ccc1[N+](=O)[O-]	12.9%
CCOc1cccc2cc(C(=O)Nc3cc(C)on3)c(=O)oc12	75.1%
CCOc1ccccc1C(=O)Nc1nccs1	5.93%
Nc1nnc(-c2ccccc2F)s1	1%
O=C(/C=C/c1ccc(Cl)cc1)Nc1ccccc1N1CCOCC1	-7.86%
O=c1[nH]c(=O)n(Cc2ccco2)c(O)c1/C=N/N1CCCCC1	1.03%
COCCN=C1NN=C(c2ccc(C)c([N+](=O)[O-])c2)CS1	-8.83%
N/C(=N\OC(=O)CCC1CCCC1)c1ccncc1	60.9%

Structure (SMILES)	inhibition
N/C(=N\OC(=O)CC1CCCCC1)c1cccnc1	73%
Cc1ccc(OCCN2CCN(c3nc(NCc4ccco4)c4ccccc4n3)CC2)cc1	62.8%
OCCN1CCN(c2nc(NCc3ccco3)c3ccccc3n2)CC1	9.79%
CCS(=O)(=O)c1ncc(Cl)c(C(=O)Nc2ccc(S(=O)(=O)N3CCCC(C)C3)cc2)n1 (centres undefined)	58.5%
CCc1ccc(NC(=O)c2nc(S(=O)(=O)Cc3ccccc3)ncc2Cl)cc1	0.81%
Cc1ccc(CS(=O)(=O)c2ncc(Cl)c(C(=O)Nc3ccc(OC(F)F)cc3)n2)cc1	-1.41%
CCN(c1ccccc1)S(=O)(=O)c1ccc(NC(=O)c2nc(S(C)(=O)=O)ncc2Cl)cc1	37.2%
CN(c1ccccc1)S(=O)(=O)c1ccc(NC(=O)c2nc(S(C)(=O)=O)ncc2Cl)cc1	56%
CCC1CCCCN1S(=O)(=O)c1ccc(NC(=O)c2nc(S(C)(=O)=O)ncc2Cl)cc1 (centres undefined)	66.2%
Cc1ccc(F)cc1NC(=O)N1CCCN(C(=O)OC(C)(C)C)CC1	-10.3%
O=C(CSc1ncn[nH]1)Nc1c(F)cc(F)cc1Br	-11.1%
Cc1ccc(NC(=O)CC(C)c2ccccc2)cc1S(=O)(=O)N1CCOCC1 (centres undefined)	10.4%
O=C(O)CNC(=S)N(Cc1ccccc1)Cc1cccnc1	6.66%
O=C(CSc1nncs1)Nc1nccs1	-27.1%
COCCN1CCn2c(nc3cc(NC(=O)Cn4nc(C)c5ccccc5c4=O)ccc32)C1	-5.63%
COc1ccc(OCCNc2cc(N3CCCCC3)ccc2[N+](=O)[O-])cc1	72.4%
COc1ccc(OCCNc2cc(N3CCOCC3)ccc2[N+](=O)[O-])cc1	26.3%
Cc1ccsc1C(=O)C1CCCN(Cc2sc(N(C)C)nc2Cl)C1 (centres undefined)	-9.22%
CC1CC(c2ccccc2)n2nc(NC(=O)c3ccco3)nc2N1 (centres undefined)	3.85%
CC1CCCC(NC(=O)CCCn2ncn3c(cc4occc43)c2=O)C1C (centres undefined)	-13.3%
CC1Cc2ccccc2N1C(=O)c1ccc(N2CCCCC2)c([N+](=O)[O-])c1 (centres undefined)	20.8%
Cc1ccc2sc3ccc(NC(=O)c4ccccc4Cl)cc3c(=O)c2c1	-1.36%

Structure (SMILES)	inhibition
Cc1ccc(C(=O)N[C@H](C(=O)NC2CCCCCCC2)C(C)C)cc1	-6.5%
Cc1ccc(C(=O)N[C@H](C(=O)NC2CCCCC2)C(C)C)cc1	15.5%
CN(C)c1cc[n+](CC(=O)N2c3ccccc3Sc3ccccc32)cc1	6.94%
CC1(c2cc(C(F)(F)F)n3nc(C(=O)O)cc3n2)CC1	-1.85%
Fc1ccc(Oc2cnc3ccccc3n2)cc1	75.1%
CCC(=O)Nc1nc2ccccc2n1CCN(CC)CC	12.6%
CCC(=O)Nc1nc2ccccc2n1CCN1CCOCC1	2.63%
CCS(=O)(=O)c1nc2ccccc2n1Cc1ccccc1Cl	17.3%
CCn1c(NCc2ccccc2Cl)nc2ccccc21	26.2%
Cc1nc2ccccc2n1Cc1ccc(Cl)cc1	16.2%
CCC(=O)Nc1nc2ccccc2n1CCN(C)C	28.6%
Cc1ccc(CNC(=O)c2nnn(-c3cccc(C)c3)c2N)cc1	27.4%
O=c1c2ccccc2nnn1COc1ccc(F)cc1Cl	33%
N#CC(C#N)=C1NC2(CCCCC2)Cc2ccccc21	-7.74%
CN(CC(=O)Nc1cccc(F)c1)C(=O)c1ccc(C2SCCS2)cc1	16%
COc1ccc(NC(=O)c2cnc(SCC(=O)NCCc3ccccc3)n(C)c2=O)cc1	-6.78%
COc1ccccc1C(=O)N(CCC1CCCN1C)c1nc2ccccc2s1 (centres undefined)	12.9%
CCCCn1c(N)c(N(CCOC)C(=O)c2sc3cc(F)ccc3c2Cl)c(=O)[nH]c1=O	-5.03%
NS(=O)(=O)c1ccc(NC(=O)COC(=O)COc2ccc3ccccc3c2)cc1	34.3%
O=C(CSc1n[nH]c(=O)n1Cc1ccco1)Nc1ccccc1	-4.65%
CCN1C(=O)C(CC(=O)Nc2ccc(Br)cc2)N(CCCc2ccccc2)C1=S (centres undefined)	41.5%
Cc1ccc(NC(=O)O/N=C/c2ccc(F)cc2)cc1	4.77%

Structure (SMILES)	inhibition
O=C(Nc1ccccc1)ON=C1CCCC1	69.3%
O=C(COc1cc2oc(=O)c3c(c2cc1Cl)CCC3)Nc1cccnc1	5.55%
Cc1ccc(-c2cc(C(F)F)nc(N3CCC(C)CC3)n2)cc1	8.45%
COc1ccc(-c2cc(C(F)(F)F)nc(S(=O)(=O)CCC(=O)N3CCOCC3)n2)cc1	79%
Cc1ccc(-c2cc(C(F)F)nc(N3CCOCC3)n2)cc1	17.6%
COc1ccccc1-c1cc(C(F)(F)F)nc(S(=O)(=O)CCCC(=O)O)n1	44.3%
COc1ccc(-c2cc(C(F)(F)F)nc(N)n2)cc1	6.01%
CCOC(=O)CCSc1nc(-c2ccccc2)cc(C(F)(F)F)n1	8.6%
Cc1cc(NC(=O)CCS(=O)(=O)c2nc(-c3ccccc3)cc(C(F)(F)F)n2)no1	41.1%
CCOC(=O)CSc1nc(-c2ccccc2)cc(C(F)(F)F)n1	69.6%
O=C1OC[C@H]2CCCN2C(=O)[C@@H](CC(=O)N(CCO)Cc2ccccc2)C/C=C\C[C@H]1Cc1ccc(F)cc1	47.4%
O=C1NNC(c2ccccc2)=N/C1=C\c1ccccc1	-6.71%
CSc1ccccc1C(=O)NCCCOC(C)C	-17.5%
O=C(O)/C=C/C(=O)NCCCc1ccccc1	18.7%
CC1=C(C(=O)OCCOC(C)C)C(c2cc3c(cc2Br)OCO3)C2=C(CCCC2=O)N1 (centres undefined)	12.9%
COc1cc(CC(CC(=O)O)CC(C)OCc2ccccc2)cc(OC)c1 (centres undefined)	24.2%
CN(Cc1cccc(F)c1)C(=O)c1ccc2c(=O)n3c(nc2c1)CCC3	-4.16%
COc1ccc(CN(C)C(=O)c2ccc3c(=O)n4c(nc3c2)CCC4)cc1	-3.83%
O=C(NNC(=O)c1ccccc1Cl)c1ccc2c(=O)n3c(nc2c1)CCC3	1.89%
O=C(c1ccc2c(=O)n3c(nc2c1)CCCCC3)N1CCN(c2ccc([N+](=O)[O-])cc2)CC1	25.7%
COc1ccc(COC(=O)c2ccc3c(=O)n4c(nc3c2)CCC4)cc1F	-0.76%
CC(OC(=O)c1ccc2c(=O)n3c(nc2c1)CCC3)C(N)=O (centres undefined)	-8.53%

Structure (SMILES)	inhibition
O=C(Nc1ccc2nc3n(c(=O)c2c1)CCCC3)c1cccc([N+](=O)[O-])c1	-20.7%
O=C(COc1ccccc1Cl)NNC(=O)c1ccc2c(=O)n3c(nc2c1)CCC3	-23%
CC1CCCCN1S(=O)(=O)c1ccc(S(=O)(=O)N2CCCC2)cc1 (centres undefined)	4.73%
CCOc1ccc(CCNS(=O)(=O)c2cc3c(cc2C)NC(=O)CO3)cc1OCC	16.2%
O=C(Cc1cccc2ccccc12)Nc1ccccc1Br	12.5%
CC(=O)Nc1nnc(SCC(=O)NCc2ccc3c(c2)OCO3)s1	-14.9%
Cc1ccc(C(=O)NCc2ccc3c(c2)OCO3)cc1Cl	45.9%
Cc1ccc(CS(=O)(=O)CCC(=O)N2CCC3(CC2)OCCO3)cc1	-11.2%
Cc1ccc(S(=O)(=O)Nc2ccccc2F)cc1C(=O)NCCCN1CCCC1=O	-4.79%
CCOC(=O)c1c(S(=O)(=O)Nc2ccc(C)c(F)c2)c(C)n(C)c1C	-0.18%
CC1(C)CC(=O)C(C2=NC3(CCCCCC3)Cc3ccccc32)=C(O)C1	-2.29%
CS(=O)(=O)N1CCC(C(=O)Nc2cc(Cl)ccc2Cl)CC1	-6.65%
CC(C)c1cc(C(=O)N2CCN(C(c3ccccc3)c3ccccc3)CC2)no1	21.3%
NC(=O)[C@@H]1CC2(CC(c3cccc(NC(=O)CC(c4ccccc4)c4ccccc4)c3)=NO2)CN1C(=O)[C@@H]1CCC(=O)N1 (some centres undefined)	14.1%
CCc1nnc(NC(=O)C2Cc3ccccc3CN2S(=O)(=O)CC)s1 (centres undefined)	5.84%
CC(OC(=O)c1ccc2c(=O)n3c(nc2c1)CCCCC3)C(=O)Nc1ncc(Cl)cc1Cl (centres undefined)	29.8%
CCOc1ccc(CCNC(=O)c2ccc3c(=O)n4c(nc3c2)CCCCC4)cc1	51%
CC(OC(=O)c1ccc2c(=O)n3c(nc2c1)CCCCC3)C(=O)Nc1ccc(F)cc1Cl (centres undefined)	2.57%
O=C(NNC(=O)c1ccc2c(=O)n3c(nc2c1)CCC3)c1ccc(F)cc1	-18.9%
O=C(Nc1ccc(F)cc1)c1ccc2c(=O)n3c(nc2c1)CCCCC3	21.9%
CCOc1ccc(NC(=O)c2ccc3c(=O)n4c(nc3c2)CCCCC4)cc1	20.7%
